# Results taken from the antibiotic and cytotoxicity screens of Wong et al. (2023).
# About 3,300 (8.5%) of roughly 39,000 compounds were called active. Shown is part of a subset that was picked to be rich in actives.
# Tested on: HepG2
# Assay: cytotoxicity call (relative viability < 0.9)
# Conditions: 10 µM
row,SMILES,cytotoxicity call
1,C[C@@H]1CN([C@H](C)CO)C(=O)c2cccc(NC(=O)Nc3ccc4c(c3)OCO4)c2O[C@H]1CN(C)Cc1ccc(Cl)c(Cl)c1,inactive
2,C[C@H](CO)N1C[C@H](C)[C@H](CN(C)C(=O)NC2CCCCC2)OCCCC[C@H](C)Oc2ccc(NC(=O)Cc3ccccc3)cc2C1=O,inactive
3,Cc1ccc(S(=O)(=O)N(C)C[C@@H]2Oc3ccc(NC(=O)CCN4CCOCC4)cc3CC(=O)N([C@@H](C)CO)C[C@H]2C)cc1,inactive
4,c1cc2c(cc1-c1nn[nH]n1)OCO2,inactive
5,C[C@@H]1CN([C@H](C)CO)C(=O)Cc2cc(NC(=O)Nc3ccc(C(F)(F)F)cc3)ccc2O[C@H]1CN(C)Cc1ccc(C(F)(F)F)cc1,inactive
6,C[C@H](CO)N1C[C@H](C)[C@@H](CN(C)S(=O)(=O)c2cccs2)OCCCC[C@H](C)Oc2ccc(NC(=O)Nc3ccc(C(F)(F)F)cc3)cc2C1=O,inactive
7,C[C@@H]1CCCCO[C@H](CN(C)C(=O)C2CCCCC2)[C@@H](C)CN([C@H](C)CO)C(=O)c2cc(NC(=O)c3ccccc3)ccc2O1,inactive
8,COc1nn(C)cc1C(=O)Nc1ccon1,inactive
9,C[C@@H]1CN([C@H](C)CO)C(=O)c2cccc(NC(=O)Nc3ccc(F)cc3)c2O[C@H]1CN(C)Cc1ccc(C(=O)Nc2ccccc2N)cc1,inactive
10,C[C@@H]1CCCCO[C@@H](CN(C)CC2CCCCC2)[C@@H](C)CN([C@@H](C)CO)C(=O)c2cc(NS(=O)(=O)c3ccc(F)cc3)ccc2O1,inactive
11,Nc1c[nH]ccc1=O,inactive
12,C[C@H](CO)N1C[C@H](C)[C@H](CN(C)Cc2ccc(C(=O)Nc3ccccc3N)cc2)Oc2c(NC(=O)Nc3ccc(F)cc3)cccc2C1=O,inactive
13,C[C@@H]1CCCCO[C@@H](CN(C)C(=O)NC2CCCCC2)[C@H](C)CN([C@@H](C)CO)C(=O)c2cc(NC(=O)c3ccncc3)ccc2O1,inactive
14,Cc1noc(C)c1NC(=O)Nc1ccc2c(c1)CC(=O)N([C@@H](C)CO)C[C@H](C)[C@@H](CN(C)C(=O)Nc1cccc3ccccc13)O2,inactive
15,CCCN(C)C[C@@H]1OCCCC[C@@H](C)Oc2ccc(NC(=O)Nc3c(C)noc3C)cc2C(=O)N([C@H](C)CO)C[C@@H]1C,inactive
16,Cc1ccc2c(Br)cc(Br)c(OC(=O)c3ccccc3)c2n1,active
17,C[C@H](CO)N1C[C@H](C)[C@@H](CN(C)Cc2ccc(C(=O)O)cc2)Oc2ccc(NC(=O)Nc3cccc4ccccc34)cc2CC1=O,inactive
18,COc1cc(Nc2c(C#N)cnc3cc(OCCCN4CCN(C)CC4)c(OC)cc23)c(Cl)cc1Cl,active
19,C[C@@H]1CN([C@H](C)CO)C(=O)c2cc(NC(=O)Nc3cccc4ccccc34)ccc2O[C@@H]1CN(C)Cc1ccc(C(=O)Nc2ccccc2N)cc1,active
